For part of these data: Entries with a potency or affinity are not part of this list. The list shows a part of the results. Activity calls are given as the source filed them.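 How the source made its calls, unless noted: active means membrane potential signal moving either way by over 3 SD of the maximum-effect control, in both duplicate plates, meaning non-specific; inactive means the rest.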
Tests used:
[1] = test system: TRPC4 beta (transient receptor potential cation channel C4), mouse; test: activators of mouse TRPC4 channel, confirmation, cell-based, Fluo4 calcium, HEK293 TRPC4beta/mu-opioid, duplicates, 10 µM (AID 2426;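 active means fluorescence ratio normalized to control raised more than 50% in primary screen plus both repeat runs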;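 on activation: percent rise of integrated ratio over buffer wells lacking compound which define 0%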); settings: Fluo4 calcium fluorescence, at 10 µM; stronger effect = higher value
[2] = test system: transient receptor potential cation channel C4 beta (TRPC4), mouse; test: activators of mouse TRPC4 channel, confirmation, cell-based, second round, Fluo4, HEK293 TRPC4beta/mu-opioid, 1 µM (AID 2461;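 active means primary screen active and over 50% activation in each of two duplicate runs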;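 on activation: 0% = wells without test compound as baseline of integrated fluorescence ratio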); settings: Fluo4 calcium fluorescence, at 1 µM; stronger effect = higher value
[3] = test system: TRPC4 (transient receptor potential cation channel C4 beta), mouse; test: positive allosteric modulators of mouse TRPC4, confirmation, cell-based, second round, Fluo-4, HEK293 TRPC4beta/mu-opioid, 1 µM (AID 2554;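 active means primary screen hit whose fluorescence ratio, in both repeats, exceeds the weak agonist control mean by 3 SD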); settings: DAMGO EC20, Fluo-4 calcium flux, at 1 µM; stronger effect = higher value
[4] = test system: TRPC4 beta (transient receptor potential cation channel C4), mouse; test: positive allosteric modulators of mouse TRPC4, confirmation, cell-based, Fluo-4, HEK293 TRPC4beta/mu-opioid (AID 2555;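 active means primary screen hit whose calcium fluorescence ratio, in both repeats, exceeds the weak agonist control mean by 3 SD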); settings: DAMGO EC20, Fluo-4 calcium flux, at 10 µM; stronger effect = higher value
[5] = biological target: Short transient receptor potential channel 4 (Mus musculus) (UniProt Q9QUQ5); test: inhibitors of mouse TRPC4 channel, confirmation, cell-based, Fluo4, HEK293 TRPC4beta/mu-opioid (AID 2636;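 active means calcium signal cut by more than 3 SD below the full-agonist control yet still positive, in both repeats and the earlier primary screen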); settings: DAMGO, Fluo4 calcium flux, at 10 µM; stronger effect = higher value
[6] = biological target: Short transient receptor potential channel 4 (Mus musculus) (UniProt Q9QUQ5); test: inhibitors of mouse TRPC4 channel, confirmation, cell-based, second round, Fluo4, HEK293 TRPC4beta/mu-opioid, 1 µM (AID 2637;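 active means calcium signal ratio cut to more than 3 SD under the fully stimulated control mean yet still positive, in both repeats and the primary screen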); settings: Fluo4 calcium flux, DAMGO, at 1 µM; stronger effect = higher value
[7] = biological target: Short transient receptor potential channel 4 (Mus musculus) (UniProt Q9QUQ5); test: TRPC4 positive allosteric modulators, dose response, cell-based, HEK293 TRPC4/mu-opioid, Fluo-4 calcium, EC20 DAMGO (AID 434941;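 active means earlier screen potentiator hit that boosts the TRPC4 ion channel at some dose, with a dose response; inactive means no potentiation, no dose response, or not a prior hit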;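 further: calcium entry triggered by an EC20 dose of DAMGO at the co-expressed mu-opioid receptor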)
[8] = biological target: Short transient receptor potential channel 6 (Mus musculus) (UniProt Q61143); test: inhibition of mouse TRPC6 channel, confirmation, selectivity assay for TRPC4 inhibitor project, cell-based, HEK293, membrane potential dye, duplicate (AID 434948;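 active means active in primary screen and both duplicates, each dropping signal beyond three positive-control SD with fluorescence still positive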); settings: HEK293 TRPC6, membrane potential dye fluorescence, at 10 µM, stimulated with maximal-effect acetylcholine; stronger effect = higher value
[9] = biological target: Short transient receptor potential channel 6 (Mus musculus) (UniProt Q61143); test: activation of mouse TRPC6 channel, confirmation, selectivity assay for TRPC4 activator project, cell-based, HEK293, membrane potential dye, duplicate (AID 434950;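 active means membrane potential signal rise above negative control mean plus 3 SD in both duplicates, also active in the earlier TRPC4 screen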;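 on activation: 0% = buffer only wells and 100% = acetylcholine maximal-effect wells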); settings: HEK293 TRPC6, membrane potential fluorescence, at 10 µM; stronger effect = higher value
[10] = biological target: Short transient receptor potential channel 6 (Mus musculus) (UniProt Q61143); test: TRPC6 potentiation by TRPC4 potentiator hits, confirmation, selectivity assay for TRPC4 potentiator project, HEK293 cells, membrane potential dye, duplicate (AID 434952;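 active means compound raising the membrane signal above positive-control mean plus 3 SD in both repeats, and a primary screen hit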); settings: HEK293 TRPC6, membrane potential dye fluorescence, at 10 µM, maximal acetylcholine added after compound; stronger effect = higher value
[11] = biological target: Short transient receptor potential channel 4 (Mus musculus) (UniProt Q9QUQ5); test: calcium flux activators in TRPC4/5HT1a cells, counter-screen for TRPC4 activator project, cell-based, second counter screen, HEK293 TRPC4/5HT1a, Fluo-4 (AID 434977;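 active means calcium signal rise above buffer-control mean plus 5 SD in both duplicates, and also a hit in the primary screen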;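 on activation: plate controls were assay buffer for no effect and maximal serotonin response for full effect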); settings: Fluo-4 calcium flux, at 10 µM; stronger effect = higher value
[12] = calcium flux inhibitors in TRPC4/5HT1a cells, confirmation, counter-screen for TRPC4 inhibitor project, cell-based, second counter screen, HEK293 TRPC4/5HT1a, Fluo-4 (AID 434978;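 active means primary screen active whose calcium signal fell more than 3 SD beyond the full-serotonin control mean in both duplicate plates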;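 on outcome: serotonin given first at submaximal then at maximal dose after compound preincubation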); settings: Fluo-4 calcium flux, at 10 µM, serotonin added to trigger calcium flux; stronger effect = higher value
[13] = test system: TRPC4 (mouse), co-expressed with 5HT1a in HEK293; test: calcium flux potentiators in TRPC4/5HT1a cells, confirmation, counter-screen for TRPC4 potentiator project, cell-based, second counter screen, HEK293 TRPC4/5HT1a, Fluo-4 (AID 434979;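 active means signal rise over 3 SD above mean of control wells given weak agonist, in both repeats and first screen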); settings: Fluo-4 calcium flux, at 10 µM, serotonin added at its EC20 dose; stronger effect = higher value
[14] = calcium flux activation in mu-opioid HEK293 cells, confirmation, counter-screen for TRPC4 activator project, cell-based, HEK293 mu-opioid receptor line (AID 449723;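 active means hit in primary screen, with calcium signal over 5 SD above buffer well mean in both duplicates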;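 further: counter screen cells carry the mu-opioid receptor alone and lack TRPC4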); settings: Fluo-4 calcium fluorescence, at 10 µM; stronger effect = higher value
[15] = calcium flux enhancement in mu-opioid HEK293 cells, confirmation, counter-screen for TRPC4 allosteric potentiator project, cell-based, HEK293 mu-opioid receptor line (AID 449724;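 active means calcium signal rise more than 3 SD above the low-dose agonist control mean, in both duplicate plates and the primary screen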); settings: Fluo-4 calcium flux, at 10 µM, compound added before EC20 DAMGO stimulus; stronger effect = higher value
[16] = biological target: Short transient receptor potential channel 4 (Mus musculus) (UniProt Q9QUQ5); test: mouse TRPC4 membrane potential modulation by TRPC6 hits, confirmation, selectivity assay for TRPC6 inhibitor project, cell-based, second specificity screen, HEK293 TRPC4/mu-opioid (AID 2776;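 active means compounds whose fluorescence signal differed from control wells by over 3 SD, either direction, in both duplicate plates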); settings: HEK293 TRPC4/MOR, membrane potential dye fluorescence, at 10 µM, channel activated by saturating DAMGO dose; stronger effect = higher value
[17] = test system: transient receptor potential cation channel C4 (TRPC4), mouse; test: mouse TRPC4 modulation by TRPC6 hits, confirmation, selectivity assay for TRPC6 inhibitor project, cell-based, HEK293 TRPC4/mu-opioid, membrane potential dye (AID 2777;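 active means rise or fall in signal beyond 3 SD of buffer-only wells in both replicate plates, either sign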;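 further: integrated kinetic ratio of fluorescence range over baseline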); settings: membrane potential fluorescence, at 10 µM
[18] = nonspecific membrane potential effects, parental HEK293, confirmation, counter-screen for TRPC6 inhibitor project, cell-based, second counter screen (AID 2779); settings: parental HEK293 membrane potential dye fluorescence; at 10 µM; maximal acetylcholine challenge after compound addition
[19] = biological target: Short transient receptor potential channel 6 (Mus musculus) (UniProt Q61143); test: mouse TRPC6 channel inhibitors, confirmation, HEK293 cells, membrane potential dye, duplicate (AID 488960;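 active means fluorescence ratio falls more than 5 SD below the full-stimulation control mean, in both duplicate runs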;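 on inhibition: integrated fluorescence ratio of peak minus minimum over baseline after agonist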); settings: ACh-evoked depolarization, at 10 µM; stronger effect = higher value
[20] = biological target: Short transient receptor potential channel 4 (Mus musculus) (UniProt Q9QUQ5); test: mouse TRPC4 channel inhibitors, dose response, cell-based, HEK293 TRPC4/mu-opioid, Fluo-4 calcium (AID 434942;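 active means primary screen inhibitor hit that blocks the TRPC4 channel at some tested dose, yielding a dose curve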)

Short transient receptor potential channel 4 (Mus musculus), sequence (Q9QUQ5 whole entry, looked up): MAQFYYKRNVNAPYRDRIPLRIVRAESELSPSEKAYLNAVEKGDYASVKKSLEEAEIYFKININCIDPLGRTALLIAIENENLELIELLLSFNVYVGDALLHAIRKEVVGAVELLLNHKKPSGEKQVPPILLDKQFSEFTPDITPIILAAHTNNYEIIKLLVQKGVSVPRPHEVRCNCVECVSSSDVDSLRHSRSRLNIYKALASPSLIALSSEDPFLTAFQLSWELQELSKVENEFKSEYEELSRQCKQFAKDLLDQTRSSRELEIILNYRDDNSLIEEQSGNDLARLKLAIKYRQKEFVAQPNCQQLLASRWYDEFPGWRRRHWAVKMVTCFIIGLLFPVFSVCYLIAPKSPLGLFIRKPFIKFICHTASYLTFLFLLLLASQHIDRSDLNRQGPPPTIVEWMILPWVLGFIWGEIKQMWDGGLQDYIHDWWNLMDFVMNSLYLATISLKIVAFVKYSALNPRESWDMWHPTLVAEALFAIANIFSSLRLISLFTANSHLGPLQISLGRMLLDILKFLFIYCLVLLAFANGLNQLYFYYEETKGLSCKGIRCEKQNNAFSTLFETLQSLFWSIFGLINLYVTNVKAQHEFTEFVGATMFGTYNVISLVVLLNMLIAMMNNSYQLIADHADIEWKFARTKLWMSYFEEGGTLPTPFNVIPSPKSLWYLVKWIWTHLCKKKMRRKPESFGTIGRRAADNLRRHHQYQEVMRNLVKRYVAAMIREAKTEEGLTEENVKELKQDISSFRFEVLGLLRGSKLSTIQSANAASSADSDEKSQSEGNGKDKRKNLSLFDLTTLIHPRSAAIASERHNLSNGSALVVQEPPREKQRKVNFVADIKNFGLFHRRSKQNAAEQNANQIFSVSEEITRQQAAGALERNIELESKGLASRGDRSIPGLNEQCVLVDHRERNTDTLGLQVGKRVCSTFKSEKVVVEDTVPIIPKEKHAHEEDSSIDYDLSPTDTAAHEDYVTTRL
Short transient receptor potential channel 6 (Mus musculus), sequence (Q61143 whole entry, looked up): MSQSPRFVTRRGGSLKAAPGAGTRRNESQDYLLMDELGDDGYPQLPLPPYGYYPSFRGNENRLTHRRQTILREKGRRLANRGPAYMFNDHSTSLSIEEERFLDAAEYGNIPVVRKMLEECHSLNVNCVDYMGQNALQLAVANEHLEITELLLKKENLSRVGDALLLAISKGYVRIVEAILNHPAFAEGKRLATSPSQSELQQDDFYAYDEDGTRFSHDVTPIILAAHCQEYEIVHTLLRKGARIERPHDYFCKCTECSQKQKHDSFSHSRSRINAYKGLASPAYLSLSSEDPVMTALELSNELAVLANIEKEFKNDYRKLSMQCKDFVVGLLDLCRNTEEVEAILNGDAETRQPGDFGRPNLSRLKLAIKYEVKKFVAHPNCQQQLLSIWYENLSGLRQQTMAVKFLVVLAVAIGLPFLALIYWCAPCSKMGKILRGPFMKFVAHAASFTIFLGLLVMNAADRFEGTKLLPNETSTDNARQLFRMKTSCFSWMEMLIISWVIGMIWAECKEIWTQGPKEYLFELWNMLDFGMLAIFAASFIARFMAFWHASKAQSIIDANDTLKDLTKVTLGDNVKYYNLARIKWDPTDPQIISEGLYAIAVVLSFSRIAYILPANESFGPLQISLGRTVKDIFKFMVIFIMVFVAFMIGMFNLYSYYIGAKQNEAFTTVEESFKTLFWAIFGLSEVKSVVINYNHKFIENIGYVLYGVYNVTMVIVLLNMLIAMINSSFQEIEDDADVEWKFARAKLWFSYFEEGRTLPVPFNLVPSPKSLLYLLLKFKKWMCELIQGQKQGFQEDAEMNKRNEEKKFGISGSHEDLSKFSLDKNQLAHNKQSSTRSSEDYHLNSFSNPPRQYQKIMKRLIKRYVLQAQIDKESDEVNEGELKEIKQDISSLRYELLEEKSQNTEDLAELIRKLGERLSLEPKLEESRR

CC(NCc1cc(Br)ccc1OCC(=O)NCc1ccccc1)c1ccccc1 (centres undefined)
active: inhibition [5] 100% | activation [9] 55% | inhibition [12] 35.1%
inactive: outcome [1] | outcome [2] | outcome [3] | outcome [4] | outcome [6] | outcome [7] | outcome [8] | outcome [10] | outcome [11] | outcome [13] | outcome [14] | outcome [15]

CC(C)c1ccc(OCC(O)Cn2cnc3ccccc32)cc1 (centres undefined)
inactive: outcome [16] | outcome [17] | outcome [18] | outcome [19]

COc1ccc(CC(=O)Nc2sc(Cc3ccccc3)c(C)c2C(N)=O)cc1
inactive: outcome [16] | outcome [17] | outcome [18] | outcome [19]

Cc1cc(OCCNCCO)cc(C)c1Cl
inactive: outcome [5] | outcome [6] | outcome [20] | outcome [8] | outcome [10] | outcome [12] | outcome [14] | outcome [15]
active: activation [1] 122% | activation [2] 65% | potentiation [3] 20% | potentiation [4] 19% | activation [9] 37% | activation [11] 35.3% | potentiation [13] 24.3%

CC(C)CCNc1nc(N2CCCC2)c2c(c1C#N)CCN(C)C2
active: inhibition [16] 54% | activity change, negative = inhibition [17] -16.9% | inhibition [19] 71.5%
inactive: outcome [18]

CC1CC(C)CN(C/C=C/c2ccccc2[N+](=O)[O-])C1 (centres undefined)
active: activity change, negative = inhibition [17] 4.24% | signal change vs control [18] 266%
inactive: outcome [16] | outcome [19]

COc1ccccc1C1SCCN1C(=O)c1ccc([N+](=O)[O-])cc1 (centres undefined)
inactive: outcome [16] | outcome [17] | outcome [18] | outcome [19]

Cn1c(=O)n(C)c2cc(C(=O)Nc3ccc4c(c3)OCO4)ccc21
inactive: outcome [16] | outcome [18] | outcome [19]
active: activity change, negative = inhibition [17] -23.4%

Cc1cc(NCc2ccccc2)nc2ccccc12
active: activation [1] 95% | inhibition [8] 53.5% | activation [11] 5.93% | inhibition [12] 26.2%
inactive: outcome [2] | outcome [3] | outcome [4] | outcome [5] | outcome [6] | outcome [7] | outcome [9] | outcome [10] | outcome [13] | outcome [14] | outcome [15]
